Pf growth 96h = P. falciparum growth inhibition at 96 hours. P. falciparum luciferase reporter growth, 96 h. Potency, µM (series often up to 28.7 µM), inactives show top-dose activity change, negative = inhibition, usual class: inhibitors. hit rate 6.9% among 320,000; note: potency is the fitted concentration of half-maximal effect; % is set by controls: 0 for no effect and ±100 for the full control effect
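Luminescence readout: decreased luciferase signal marks inhibited growth of reporter-expressing P. falciparum in infected red cells (2% hematocrit, 0.05% parasitemia final), exposed to compound two generations (96 h, 37 C, 5% CO2).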
Sm TGR block = blocks Schistosoma mansoni thioredoxin glutathione reductase | Potency, µM (highest dose often 114 µM), inactives show at the top dose activity change, negative = inhibition, actives largely listed as inhibitors | Q962Y6 | AID 485364 | purified TGR, DTNB reduction, TNB absorbance 405 nm | hit rate 3% among 360,000; note: potency is the fitted concentration of half-maximal effect; % is set by controls: 0 for no effect and ±100 for the full control effect; nearly all actives have a fitted effect of over 60% in size
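First, TGR (20 nM dispensed) and NADPH were mixed with compound. Second, a 15 min room-temperature incubation followed. Third, further NADPH and then DTNB were added to start the reaction. Finally, TNB absorbance was monitored kinetically.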
NS1 function inh = blocks influenza NS1 protein function; hit rate 0.4% among 270,000; Potency, µM (titrated, usually from 46.1 µM), inactives show at the highest dose activity, positive = more growth; calls by dose curve; note: potency is the fitted concentration of half-maximal effect; actives are rising curves; nearly all actives have a fitted effect of over 50% in size
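Recovery from NS1-induced slow growth read by OD600 in budding yeast switched to galactose assay medium (pH 6.0, -URA) at 1:100 dilution. Compound 23 nl per well; the matching strain lacking NS1 serves as control.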
Pf growth 48h = P. falciparum growth inhibition at 48 hours (one generation); hit rate 5.9% among 310,000; P. falciparum luciferase growth in erythrocytes, 48 h; AID 504832; Potency, µM (series often up to 28.7 µM), for the others: top-dose activity change, negative = inhibition, most hits filed as inhibitors; note: potency is the fitted concentration of half-maximal effect; % is set by controls: 0 for no effect and ±100 for the full control effect
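Erythrocytes infected with P. falciparum carrying an integrated firefly luciferase reporter (2% hematocrit, 0.1% parasitemia final) were exposed to compounds in RPMI 1640 with 0.5% Albumax at 37 C, 5% CO2. Growth inhibition was scored as reduced luminescence.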
CHX counter = counter-screen hit for Shiga toxin inhibitors, cycloheximide. AID 2314. cell reporter, cycloheximide protein synthesis inhibition counterscreen. max response, %. hit rate 12% among 300,000; in the data active = max response mostly above about 13%, no sharp cut-off; inactive = mostly below about 14%; note: read at 38.3 µM for the half of the compounds with a filed dose; 0% is about no effect
Shiga toxin inh = inhibitors of Shiga toxin in Vero cells; Vero cells, Shiga toxin protein synthesis inhibition reporter; inhibition, % at 38.7 µM; hit rate 9.2% among 290,000; in the data active = inhibition mostly above about 28%, no sharp cut-off; inactive = mostly below about 43%; note: 0% is about no effect
* hit, by the source's call; i = inactive; ? = inconclusive; . = no result shown; [ ] = remark or other dose. This is a sample that favours compounds with a hit; in the whole collection about 21% have one here. Unless noted, calls come from the whole dose curve; as a rule, active = well fitted curve in the direction sought with a large enough effect; inconclusive = small, poorly fitted or top-dose-only effect, or another doubt; inactive = no such curve, though single readings can be large; an effect the other way counts as inactive or inconclusive.

SMILES | Pf growth 96h | Sm TGR block | NS1 function inh | Pf growth 48h | CHX counter | Shiga toxin inh
Cc1ccc(NC2c3ncccc3C(=O)N2C2CCCCC2)cc1 (stereo not drawn) | ? | -7% | -3% | -28% | 5 | 5
COc1ccc(CNCCC(c2ccc(OC)cc2)c2ccccc2OC)cc1 (stereo not drawn) | ? | -21% | 1% | ? | -3 | -4
O=C(NN=C1CCCC1)c1ccc(O)cc1 | ? | -4% | 6% | -6% | 30* | 42*
CS(=O)(=O)N1CCc2cc(C(=O)NC3CC3)ccc21 | 10% | -2% | . | -10% | 1 | 20
CC(C)c1ccc(OCc2ccc(C(=O)N3CCN(c4ccccn4)CC3)cc2)cc1 | -25% | 7% | -71% | ? | 30* | 170
CCOC(=O)c1c(N)n(Cc2ccco2)c2nc3ccccc3nc12 | 19% | 45µM* | -3% | ? | -4 | -10
Nc1nonc1C(=O)N/N=C/c1ccc([N+](=O)[O-])o1 | ? | 20µM* | . | ? | 44* | 76*
COCCn1c(CNC(=O)c2cc(OC)c(OC)c(OC)c2)nc2cccnc21 | . | 1% | . | . | . | .
CCOc1ccc(N/C=C/C(=O)c2ccc(OC)cc2)c([N+](=O)[O-])c1 | 135% | 8% | 15% | 7% | 39* | 132*
Cn1ncc2c(Nc3cc(C(F)(F)F)ccc3Cl)ncnc21 | . | 6% | . | . | . | .
CC(C)c1nnc(NC(=O)CCC(=O)NCCc2ccccc2)s1 | 13% | 12% | 0% | -11% | 1 | 11
CC(C)Oc1ccc(C(CC(=O)NCCCN(C)C)c2ccc(F)cc2)cc1 (stereo not drawn) | 12µM* | -1% | -6% | ? | -2 | 15
CC(C)(C)NC(=O)CSc1nc(-c2ccc(F)cc2)cs1 | 458% | 4% | -3% | 0% | 32* | 83*
CC(C)c1ccc(NC(=O)CCc2ccccc2)cc1 | -5% | 16% | -42% | 105% | 56* | 136*
NS(=O)(=O)c1ccc(NCc2ccccc2OCc2ccccc2F)cc1 | 118% | 3% | 18% | 35% | 2 | 11
Cn1c(=O)c2c(nc(Br)n2Cc2ccccc2Cl)n(C)c1=O | ? | 13% | 1% | 0% | -1 | -9
CCOc1ccc(N2C(=O)CC(Sc3nc(C)cc(C)n3)C2=O)cc1 (stereo not drawn) | 35% | -7% | -7% | 10% | 6 | -2
CCCc1nn2c(=O)cc(COc3ccc(/C=C(\C#N)C(=O)Nc4ccccc4)cc3)nc2s1 | . | 48% | . | . | . | .
S=C(/N=c1/sccn1Cc1ccccc1)NC1CC1 | 12µM* | -14% | -37% | ? | 0 | 29
CCC(=O)Nc1nnc(/C=C/c2ccccc2)s1 | 57% | 7% | -9% | 70% | 44* | 49*
O=[N+]([O-])c1cc([N+](=O)[O-])c2cccnc2c1Oc1ccccc1O | ? | 0.28µM* | 26% | -8% | 1 | 0
CN(C)C1C(=O)C(C(N)=O)C(=O)C2(O)C(=O)C3C(=O)c4c(O)ccc(Cl)c4C(O)C3CC12 (stereo not drawn) | . | . | . | . | -3 | -19
COc1ccc(NC(=O)Cn2c(=O)n(Cc3ccco3)c(=O)c3sc4ccccc4c32)cc1Cl | . | -11% | . | . | . | .
Cc1cc(C)c(C#N)c(SCC(=O)C2CC2)n1 | 72% | -5% | -1% | 19% | 24* | 43*
COc1ccccc1N1CCN(C(=O)CCC(=O)Nc2nnc(C(C)C)s2)CC1 | 12µM* | 0% | -5% | -5% | -2 | -8
SMILES | Pf growth 96h | Sm TGR block | NS1 function inh | Pf growth 48h | CHX counter | Shiga toxin inh
CCCCCOc1ccc(C(=O)N(Cc2ccccc2)C2CCS(=O)(=O)C2)cc1 (stereo not drawn) | . | -3% | . | . | . | .
CCOc1cc2c(cc1OCC)-n1cccc1C(c1cc(OC)ccc1F)NC2 (stereo not drawn) | 2.9µM* | -8% | -32% | ? | -5 | -7
Cc1ccccc1NC(=O)C1CC(=O)N(Cc2ccccc2)C1 (stereo not drawn) | -27% | 3% | . | -20% | -1 | -5
CC(=O)N(Cc1cc2cc(C)ccc2[nH]c1=O)c1cccc(C)c1C | 9.3µM* | 0% | 11% | 0% | -5 | .
CCc1ccc2c(c1)-c1ccccc1S(=O)(=O)N2CC(=O)N1CCC(C)CC1 | . | -1% | . | . | . | .
CC1(C)CC(N=Cc2c(O)n(Cc3ccc4c(c3)OCO4)c(=O)c3ccccc23)CC(C)(C)N1 | 10µM* | 12% | . | 8.3µM* | -4 | 6
CC(C)(CO)NCc1c(OCc2ccc(Cl)cc2)ccc2ccccc12 | 4.1µM* | -4% | -24% | ? | -7 | .
CCOC(=O)c1ccc(-n2c(-c3ccc(C)cc3)c(C)n3c4c(=O)n(C)c(=O)n(C)c4nc23)cc1 | . | 5% | . | . | . | .
COc1ccc(C2CCCN2C(=S)Nc2cccc(C)c2C)cc1OC (stereo not drawn) | ? | -17% | . | 12µM* | -1 | 53
O=C(Nc1ccc2ccccc2c1)c1ccccc1O | ? | 11% | -40% | -18% | 23* | 36*
Cc1ccc(NC(CC(=O)c2ccccc2)C(=O)O)cc1Cl (stereo not drawn) | i | 0.79µM* | -7% | 392% | 41* | 71*
COc1cc2cc(CCCOC(=O)c3ccc(F)cc3)oc(=O)c2cc1OC | ? | ? | . | -16% | . | .
COc1ccc(C(=O)NNC2=C(C(=O)C(F)(F)F)CCC2)cc1 | 7% | 3% | -8% | 75% | 27* | 48*
N#Cc1c(NCCCO)nc(NCc2ccccc2)c2c1CCN(Cc1ccccc1)C2 | 10µM* | 6% | -74% | ? | -6 | -10
Cn1c(=O)c(NCCO)c2c3c(cccc31)C(=O)c1ccccc1-2 | -8% | -4% | -29% | 23% | -4 | -5
Cc1cc2nc(CS)[nH]c2cc1C | ? | ? | 6% | ? | 17* | 60
Cc1cccc(OCC(=O)Nc2ccccc2C(=O)OCc2cc(=O)n3nc(C4CC4)sc3n2)c1 | . | 54% | . | . | . | .
Cc1cccc(C(=O)OCC(=O)c2cccc(Br)c2)c1O | -1% | 4% | -7% | 93% | 0 | 2
COc1ccc(C(C)=O)cc1CC(C(=O)c1ccc(C)cc1)N(C)C (stereo not drawn) | ? | -11% | 4% | -14% | -3 | -3
CCOc1ccc(OCCC(=O)Nc2ccc(F)cc2C)cc1 | 4% | -1% | . | 45% | 8 | 15
CN(C)CCCN1C(=O)C(=O)/C(=C(/O)c2ccc3c(c2)OCCO3)C1c1ccccn1 (stereo not drawn) | . | . | 5% | . | . | .
O=C(NN1C(=O)C2C3C=CC(C4CC34)C2C1=O)c1cccc(Cl)c1 (stereo not drawn) | ? | 2% | 1% | -4% | 48* | 132*
COC(=O)c1cc(Cl)c(NC(=O)/C=C/c2ccc(Cl)cc2Cl)cc1OC | 60% | 9% | ? | 36% | -3 | 11
C/C(=N\NC(=O)c1nc2ccccn2c1C)c1ccc2c(c1)OCO2 | 61% | 3% | 21% | 31% | 19* | 42
CCOc1cc2c(cc1OCC)-n1cccc1C(c1ccc(C)cc1C)NC2 (stereo not drawn) | -11% | 6% | -3% | ? | 0 | -3
